From PubChem BioAssay (Tox21)
Results filed as inconclusive are left out. Entries that show only a call come without a potency. Activity calls are given as the source filed them. Calls follow the shape of the dose curve; as a rule, active = well fitted activation curve with a large enough effect in the repeat runs; inconclusive = weak or mixed curves; inactive = flat fitted curve, though single readings scatter.

Experiment: A CellTox Green Cytotoxicity Assay to monitor cytotoxicity in HepG2 cells - 24 hour (AID 1224878); also: nearly all actives have a fitted effect of over 45% in size
Conditions: CellTox Green fluorescence; series mostly up to 76.8 µM
Procedure, shortened: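 First, HepG2 cells (600/well) mixed with reagent were plated; second, after 5 h at 37 C they received compounds via pintool; third, fluorescence was measured at 0 h through 40 h at 8 h intervals.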
Potency is read from the fitted curve at half-maximal effect.

| SMILES | Potency |
| --- | --- |
| CN1CCC[C@@H]1Cc1c[nH]c2ccc(CCS(=O)(=O)c3ccccc3)cc12 | inactive |
| N#CSCC(=O)O | inactive |
| CCCN(CCC)C(=O)C(CCC(=O)O)NC(=O)c1ccccc1 (stereo unspecified) | inactive |
| COC(=O)C(C)O (stereo unspecified) | inactive |
| CCOC(=O)NCCC[Si](OCC)(OCC)OCC | inactive |
| O=C(C(Cl)Cl)N1CCOC12CCCCC2 | inactive |
| COc1ccccc1N1CCN(CCCNc2cc(=O)n(C)c(=O)n2C)CC1 | inactive |
| CC(=O)O[C@H]1CC[C@@]2(C)C(=CC[C@@H]3[C@@H]2CC[C@]2(C)C(C(C)=O)=CC[C@@H]32)C1 | inactive |
| FC(F)(F)C(F)(F)C(F)(F)C(F)(F)C(F)(F)C(F)(F)C(F)(F)C(F)(F)Br | inactive |
| Cn1cnc2c(F)c(Nc3ccc(Br)cc3Cl)c(C(=O)NOCCO)cc21 | 30.1 nM (active) |
| CCN(CC)CC1CCCCN1CC(=O)N1c2ccccc2C(=O)Nc2cccnc21 (stereo unspecified) | inactive |
| O=C(Cl)c1cccc([N+](=O)[O-])c1 | inactive |
| CCCCCCC | inactive |
| CCOC(=O)C(Br)c1ccccc1 (stereo unspecified) | inactive |
| CCCC(CCC)(C(=O)OCC)C(=O)OCC | inactive |
| CCC/C=C/CO | inactive |
| CC(=O)OC(C)OC(C)=O | inactive |
| OC[C@H]1O[C@@H](O[C@H]2[C@H](O)[C@@H](O)[C@H](O)O[C@@H]2CO)[C@H](O)[C@@H](O)[C@H]1O | inactive |
| CC(C)S | inactive |
| COc1ccc(S(=O)(=O)Nc2nnc(CC(C)C)s2)cc1 | inactive |
| O=c1[nH]cnc2c1ncn2[C@@H]1O[C@H](CO)[C@@H](O)[C@H]1O | inactive |
